Drawing on PubChem BioAssay AID602393 (Broad Institute, 2012), this text covers reporter increase for 78 molecules.

Hit rate of the full screen: of about 350,000 compounds, about 7,000 (2%) were called active. For the sample, actives were picked, then their nearest neighbours and some compounds at random. Unmarked numbers belong to inactive results. No stated cut-off is given here; in the data, active means activation above about 40%; inconclusive means no clear call, values can overlap the other calls; inactive means below that.

The nature of the assay: raisers of Bmi1 knock-in reporter signal – mouse ES cells, Bmi1 luciferase knock-in, single point, esBAF inhibitor project, primary screen (AID 602393).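 Further: 0% = median of the plate's neutral control wells and 100% = double that signal; a rise in the Bmi1 reporter signal indicates esBAF inhibition.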 Particulars: 24 h, at 12.5 µM, stronger effect = higher value, 100% = twice the neutral-well signal.
Take `O=C(c1cc(-c2cccc(O)c2)on1)N1CCc2ccccc2C1`: the reporter increase was 10.2%.

Turning to `COc1ccccc1S(=O)(=O)N[C@@H]1CC[C@@H](CCn2cc(C3CCCCC3)nn2)O[C@H]1CO`, the reporter increase is 4.02%.

Consider `Clc1ccc(-c2csc(-c3ccncc3)n2)cc1`, for which the reporter increase was 51.5% (active).

In the case of `C[C@@H]1CN([C@H](C)CO)C(=O)c2ccccc2-c2ccccc2CO[C@H]1CN(C)C(=O)CCC(F)(F)F`, the reporter increase is -0.31%.

On to `CCNC(=O)C[C@@H]1CC[C@@H]2[C@@H](COc3ccc(NC(C)=O)cc3C(=O)N2C)O1`, for which the reporter increase was -3.06%.

As for `CC(=O)c1c(C)[nH]c(C(=O)OCC(=O)Nc2c(C)cccc2C)c1C`, the reporter increase was -23.7%.

Turning to `COc1cccc(CNC(=O)C[C@@H]2CC[C@@H]3[C@H](COc4ccc(NC(C)=O)cc4C(=O)N3C)O2)c1`, the reporter increase was -1.5%.

Turning to `Nc1nnnn1/N=C/c1cccs1`, the reporter increase was 2.23%.

Regarding `COCCCNC(=O)c1ccc(-c2c(C)noc2C)c2ccoc12`, the reporter increase was 78.5% (active).

Turning to `COc1cccc(NC(=O)Nc2ccc3c(c2)C(=O)N(C)[C@@H]2CC[C@@H](CC(=O)NCCc4ccccc4)O[C@H]2CO3)c1`, the reporter increase was 4.83%.

Turning to `C[C@@H]1CN([C@@H](C)CO)C(=O)c2cc(NC(=O)Nc3ccc4c(c3)OCO4)ccc2O[C@@H](C)CCCCO[C@@H]1CN(C)C(=O)Nc1ccc2c(c1)OCO2`, the reporter increase was 64.3% (active).

Regarding `C[C@H](CO)N1C[C@H](C)[C@H](CN(C)CC2CC2)OCCCC[C@H](C)Oc2ccc(NC(=O)c3ccncc3)cc2C1=O`, the reporter increase was -1.67%.

For `Nc1c(C(=O)Nc2ccc3c(c2)OCCO3)nnn1Cc1ccccc1`, the reporter increase was 62.1% (active).

Take `O=C(OCC(=O)c1c[nH]c2ccccc12)c1cccc(O)c1`: the reporter increase was 96.8% (active).

Turning to `CCCNC(=O)Nc1ccc2c(c1)C(=O)N(C)C[C@H](OC)[C@H](C)CN(Cc1cccnc1)[C@@H](C)CO2`, the reporter increase was -1.39%.

Regarding `C[C@H](O)C#Cc1cnc2c(c1)C(=O)N([C@H](C)CO)C[C@H](C)[C@H](CN(C)C(=O)c1ccc(F)cc1)O2`, the reporter increase was 0.158%.

For the molecule `CCOC(=O)c1c(-c2ccc(-c3ccccc3)cc2)csc1NC(=O)CCC(=O)O`, the reporter increase was -6.99%.

In the case of `Cc1ccccc1S(=O)(=O)NCC[C@@H]1CC[C@H](NC(=O)C2CCCCC2)[C@@H](CO)O1`, the reporter increase was 4.09%.

Consider `O=C1C=C(c2ccc(Cl)cc2)C(=O)N1Nc1ccccc1`, for which the reporter increase was -0.361%.

Consider `COc1ccc(C(O)c2nc(-c3ccc4c(c3)OCO4)cs2)cc1` (stereo not drawn), for which the reporter increase was 11.6%.

With `O=C(NCCc1c[nH]c2ccccc12)c1cccc(Br)c1`, the reporter increase is 11.6%.

Turning to `Cc1ccc(Cc2c(-c3ccccc3)nc3ccc(Cl)cn23)cc1`, the reporter increase is 21%.

Regarding `CCCc1nc(-c2cc3cc(C)ccc3[nH]c2=O)no1`, the reporter increase is -1.25%.

Take `CCOC(=O)c1cc(-c2sc(NC(=O)c3ccccc3)nc2C)n(-c2ccc(Br)cc2)n1`: the reporter increase is 50.4% (active).

In the case of `Cc1ccccc1Nc1nc(-c2cccnc2)cs1`, the reporter increase is 71.3% (active).

Consider `CCCNC(=O)C[C@H]1CC[C@H]2[C@H](COc3ccc(NC(=O)CC)cc3C(=O)N2C)O1`, for which the reporter increase was 2.93%.

Regarding `CC(C)(C)NC(=O)NC(=O)COC(=O)CCC1CCCCC1`, the reporter increase is -5.79%.

With `c1ccc(-c2ccc(OCCN3CCOCC3)cc2)cc1`, the reporter increase was 50.5% (active).

Consider `CCc1ccccc1NC(=O)c1cc(-c2ccc3c(c2)OCO3)on1`, for which the reporter increase is 43.8% (active).

For `CO[C@H]1CN(C)C(=O)c2cc(NS(=O)(=O)c3ccccc3C)ccc2OC[C@@H](C)NC[C@@H]1C`, the reporter increase was 1.69%.

Consider `CC1CCN(c2ccc(-c3ccc(NC(=O)c4ccco4)cc3)nn2)CC1`, for which the reporter increase was 55.6% (active).

For the molecule `COc1cccc(S(=O)(=O)N[C@H]2C=C[C@H](CC(=O)NC3Cc4ccccc4C3)O[C@H]2CO)c1`, the reporter increase is -3.77%.

For `Cc1ccccc1-c1ccc([C@@H]2[C@H](CO)N3CCCCN(S(=O)(=O)c4ccc(F)cc4)C[C@@H]23)cc1`, the reporter increase was -4.12%.

For the molecule `O=C(C[C@@H]1CC[C@@H](NC(=O)C2CCOCC2)[C@H](CO)O1)Nc1ccc(-c2ccccc2)cc1`, the reporter increase is 8.43%.

As to `C=CCNC(=O)c1cc(-c2ccccc2O)on1`, the reporter increase is 35.4%.

Turning to `C=CCSc1nnc(N2C(=O)C(O)=C(C(=O)c3ccco3)C2c2ccc(F)cc2)s1` (stereo not drawn), the reporter increase was 10.6%.

As for `C[C@@H]1CN([C@H](C)CO)S(=O)(=O)c2ccc(C#CCN(C)C)cc2O[C@@H]1CN(C)C(=O)C1CCCCC1`, the reporter increase is -0.287%.

For `Nc1cc(N)nc(SCc2cccc(F)c2)n1`, the reporter increase was 65% (active).

As for `Cc1cccc(S(=O)(=O)N2CC[C@@H]3[C@H]2c2cc(C#Cc4ccc(F)cc4)ccc2N[C@@H]3CO)c1`, the reporter increase is 1.22%.

In the case of `O=[N+]([O-])c1cc2ccccc2nc1-c1ccccc1`, the reporter increase was -3.44%.

Consider `COc1cc(OC)cc(C(=O)NNC(=O)Cc2cccs2)c1`, for which the reporter increase is 3.48%.

In the case of `COc1ccc(CN2C[C@@H](C)[C@H](OC)CN(C)C(=O)c3cc(NC(C)=O)ccc3OC[C@@H]2C)cc1`, the reporter increase is 1.02%.

For `COc1ccc(NC2=CC(=S)NC(C)(C)C2)cc1`, the reporter increase was 1.51%.

Turning to `CCCNC(=O)N1C[C@H](O)COC[C@H]2O[C@@H](CC(=O)NCc3ccncn3)CC[C@@H]21`, the reporter increase is -2.02%.

Consider `Clc1ccccc1SCc1nc2ccccc2[nH]1`, for which the reporter increase was 53% (active).

Take `CCOC(=O)C1(CCOc2ccccc2)CCN(Cc2cc(OC)cc(OC)c2)CC1`: the reporter increase was -7.06%.

`O=c1cc(-c2ccccc2)[nH]c2cc(F)ccc12`: the reporter increase was 7.27%.

Regarding `COc1ccc(CNC(=O)c2ccc3oc(C(C)C)nc3c2)cc1`, the reporter increase was 47.5% (active).

With `O=C(C[C@@H]1CC[C@@H]2[C@H](COC[C@H](O)CN2C(=O)Cc2ccccc2)O1)NC1CCC1`, the reporter increase was -8.39%.

As to `COC(=O)c1ccc(OC(=O)c2cnccn2)cc1`, the reporter increase is 2.58%.

On to `Cc1ccc2nc(N3CCN(C(=O)c4ccco4)CC3)sc2c1`, for which the reporter increase is 54.6% (active).

On to `C[C@@H]1CCCCO[C@@H](CN(C)Cc2ccncc2)[C@@H](C)CN([C@@H](C)CO)C(=O)c2cc(N(C)C)ccc2O1`, for which the reporter increase was 1.32%.

Turning to `N#CC(=C1SC=CS1)c1nc(-c2ccccc2)cs1`, the reporter increase is 56.6% (active).

Take `O=C(NC1=NCCS1)c1ccc(Cl)s1`: the reporter increase was 56.6% (active).

Regarding `COCC(=O)N1C[C@@H]2[C@H](c3ccccc31)[C@@H](CO)N2C(=O)C1CC1`, the reporter increase was -6.95%.

On to `CC1CCCN(CC(=O)Nc2cc(Cl)ccc2Oc2ccccc2)C1` (stereo not drawn), for which the reporter increase was 0.159%.

For `COC(=O)c1ccc(CSc2nc3cc(Cl)ccc3o2)cc1`, the reporter increase is -4.19%.

Regarding `O=C(C1CCC1)N1C[C@H]2[C@@H](c3ccccc31)[C@H](CO)N2C(=O)Nc1cccc(F)c1`, the reporter increase is -1.72%.

In the case of `CCNC(=O)C[C@@H]1CC[C@H](NC(=O)NC2CCCCC2)[C@H](CO)O1`, the reporter increase is -1.71%.

Regarding `CCc1ccc(NC(=O)Nc2ccncc2)cc1`, the reporter increase was 19.8%.

In the case of `O=C1c2ccccc2C(=O)N1CCCCCCN1C(=O)c2ccccc2C1=O`, the reporter increase is 5.74%.

As to `O=C(C[C@H]1CC[C@H](NC(=O)c2ccncc2)[C@H](CO)O1)Nc1ccccc1`, the reporter increase is 6.5%.

In the case of `CCCCC(=O)Nc1cc(C)c2c(=O)oc3ccccc3c2n1`, the reporter increase was -4.09%.

Turning to `COc1ccccc1NC(=O)C1CCCN(c2cc(C)nc3ncnn23)C1` (stereo not drawn), the reporter increase is -8.67%.

With `Cc1noc(C)c1S(=O)(=O)N(C)C[C@H]1OCCCC[C@H](C)Oc2ccc(NS(=O)(=O)c3ccccc3)cc2C(=O)N([C@H](C)CO)C[C@@H]1C`, the reporter increase is -1.33%.

Regarding `Oc1ccccc1-c1cc(-c2ccc(Cl)cc2)n[nH]1`, the reporter increase is 21.6%.

Consider `Cc1nn(CC(=O)NCC2CCCO2)c(=O)c2cc3ccccc3n12` (stereo not drawn), for which the reporter increase is -0.752%.

With `O=C(NCc1ccccc1Cl)C1CCCO1` (stereo not drawn), the reporter increase is -4.1%.

For the molecule `Cc1noc(C)c1S(=O)(=O)N(C)C[C@H]1OCCCC[C@@H](C)Oc2ccc(NC(=O)c3ccccc3)cc2C(=O)N([C@@H](C)CO)C[C@H]1C`, the reporter increase is 5.48%.

Regarding `COCC(=O)Nc1ccc2c(c1)C(=O)N(C)C[C@@H](OC)[C@H](C)CN(C(=O)CC1CC1)[C@H](C)CO2`, the reporter increase was 0.458%.

As for `O=C(CN1CCOCC1)Nc1cccc([N+](=O)[O-])c1`, the reporter increase is -2.52%.

Turning to `C[C@@H]1CN([C@@H](C)CO)C(=O)Cc2cc(NC(=O)Nc3cccc4ccccc34)ccc2O[C@@H]1CN(C)CC1CCCCC1`, the reporter increase was -7.15%.

As to `COc1ccc2nc(SCC(=O)Nc3c(C)cc(C)cc3C)[nH]c2c1`, the reporter increase was -3.13%.

Take `CN(C)c1cc[n+](Cc2ccccc2)cc1`: the reporter increase was 12.9%.

As for `CN1CCCCN2[C@@H](CO)[C@@H](c3ccc(C4=CCCC4)cc3)[C@@H]2C1`, the reporter increase is -22.1%.

`COc1ccc(S(=O)(=O)N[C@@H]2CC[C@@H](CC(=O)NCCc3ccccc3)O[C@@H]2CO)cc1`: the reporter increase was 3.19%.

`CC=Cc1ccc2n(c1=O)C[C@@H]1[C@@H](CO)[C@H](C(=O)NCc3cccc(OC)c3)N[C@H]21` (mixture of isomers): the reporter increase is 0.983%.

On to `O=C(C[C@H]1CC[C@H]2[C@@H](COC[C@@H](O)CN2S(=O)(=O)c2cccc(Cl)c2)O1)NC1CCCC1`, for which the reporter increase was 0.9%.
